Bioassay records (PubChem BioAssay)
Most compounds without a hit are left out; they make up all but 9.5% or so of the library.
ALDH1A1 block = inhibitors of human aldehyde dehydrogenase 1A1; 220,000 tested, 7.3% active; AID 1030; Potency, µM (series often up to 75.3 µM), for inactives: at the top dose activity, negative = inhibition, actives largely listed as inhibitors; P00352; Purified ALDH1A1, NADH fluorescence, propionaldehyde substrate; active = well fitted inhibition curve with a large enough effect, not every such curve was filed as active; inconclusive = small, poorly fitted or top-dose-only effect, or another doubt; inactive = no such curve, though single readings can be large or run the other way;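 note: potency is the fitted concentration of half-maximal effect; plate controls were no enzyme wells and a reference inhibitor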
NPSR antag = neuropeptide S receptor (human) antagonism, cAMP; AID 1461; CHO-NPSR cells, cAMP TR-FRET, antagonist mode; Q6W5P4; Potency, µM (titrated, usually from 38.3 µM), for inactives: at the top dose activity change, negative = inhibition, most hits filed as inhibitors; 220,000 tested, 1% active; note: potency is the fitted concentration of half-maximal effect; % is set by controls: 0 for no effect and ±100 for the full control effect; nearly all actives have a fitted effect of over 50% in size
Target sequence (Q6W5P4 whole entry, looked up): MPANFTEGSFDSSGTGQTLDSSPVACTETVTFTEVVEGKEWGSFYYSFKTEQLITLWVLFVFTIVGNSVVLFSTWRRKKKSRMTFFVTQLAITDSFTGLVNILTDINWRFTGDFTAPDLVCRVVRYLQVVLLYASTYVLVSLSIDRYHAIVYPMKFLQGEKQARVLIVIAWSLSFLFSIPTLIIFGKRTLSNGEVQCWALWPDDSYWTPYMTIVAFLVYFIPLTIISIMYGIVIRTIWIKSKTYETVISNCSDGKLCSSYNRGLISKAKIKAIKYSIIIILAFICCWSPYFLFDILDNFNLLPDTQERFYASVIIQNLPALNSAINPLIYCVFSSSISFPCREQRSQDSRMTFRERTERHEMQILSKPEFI
Tau fluor counter = counter-screen for tau fibril formation inhibitors | AID 1463 | Potency, µM (highest dose often 57.7 µM), for inactives: at the top dose activity change, negative = decrease | 280,000 tested, 0.93% active | tau K18 P301L Alexa594 fluorescence, heparin fibrillization; note: potency is the fitted concentration of half-maximal effect; % is set by controls: 0 for no effect and ±100 for the full control effect; nearly all actives have a fitted effect of over 55% in size
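Human tau K18 P301L (15 uM unlabeled, 0.24 uM Alexa 594-labeled) in 100 mM sodium acetate pH 7 with 20 uM heparin, 6 hr at 37 C. ThT 30 uM added, 1 hr ambient; Alexa 594 FP and total fluorescence read at 555/632 nm.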
Tau ThT inhib = blocks human tau fibril formation measured by thioflavin T. recombinant tau K18 P301L, heparin-induced fibrillization, ThT fluorescence. Potency, µM (top dose mostly 57.4 µM), for inactives: at the top dose activity, negative = inhibition, most hits filed as inhibitors. 270,000 tested, 2.1% active; note: potency is the fitted concentration of half-maximal effect; % is set by controls: 0 for no effect and ±100 for the full control effect; nearly all actives have a fitted effect of over 55% in size
Target sequence (P10636 561-689 P618L limits assumed): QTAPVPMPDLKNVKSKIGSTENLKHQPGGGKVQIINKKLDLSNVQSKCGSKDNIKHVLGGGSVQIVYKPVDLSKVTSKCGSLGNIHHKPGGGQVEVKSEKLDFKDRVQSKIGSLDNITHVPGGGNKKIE
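Using a mix of unlabeled (15 uM) and Alexa 594-labeled (0.24 uM) tau K18 P301L, heparin-triggered fibrillization over 6 hr at 37 C was scored by ThT fluorescence.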
HPGD inh = inhibitors of human 15-hydroxyprostaglandin dehydrogenase (HPGD). purified HPGD, NADH fluorescence kinetic, PGE2 substrate. Potency, µM, inactives show top-dose activity change, negative = inhibition, most hits filed as inhibitors. 150,000 tested, 4.3% active. AID 894; active = well fitted inhibition curve with a large enough effect, not every such curve was filed as active; inconclusive = small, poorly fitted or top-dose-only effect, or another doubt; inactive = no such curve, though single readings can be large or run the other way; note: potency is the fitted concentration of half-maximal effect; % is set by controls: 0 for no effect and ±100 for the full control effect
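NADH formation kinetics: reaction with 30 uM PGE2 and 1 mM NAD+ (final), 20 nM enzyme, Tris-HCl pH 8 with Tween 20, after 15 min compound preincubation at room temperature. Fluorescence change, last versus first of five reads.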
Tau fibril FP = blocks human tau fibril formation measured by polarization. P10636. K18 P301L tau heparin fibrillization, Alexa594 FP, 6 h. Potency, µM (series often up to 57.7 µM), for the others: at the highest dose activity, negative = inhibition, hits mostly inhibitors. 280,000 tested, 0.39% active. AID 1468; note: potency is the fitted concentration of half-maximal effect; % is set by controls: 0 for no effect and ±100 for the full control effect; nearly all actives have a fitted effect of over 55% in size
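Heparin (20 uM) drove fibril formation of recombinant tau K18 P301L, 15 uM unlabeled with 0.24 uM Alexa 594 label, for 6 hr at 37 C in 100 mM sodium acetate pH 7. Fluorescence polarization (555/632 nm) read 1 hr after 30 uM ThT.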
HPGD inh cf = human HPGD enzyme inhibition, confirmation. shares compounds with HPGD inh. 90 tested, 90% active. recombinant HPGD, NADH fluorescence, PGE2 substrate. Potency, µM (top dose mostly 57.1 µM), for the others: at the highest dose activity change, negative = inhibition, actives largely listed as inhibitors. AID 2429; calls by dose curve
Active calls of the source: *; [ ] = remark or other dose. Unless noted, calls come from the whole dose curve; as a rule, active = well fitted curve in the direction sought with a large enough effect; inconclusive = small, poorly fitted or top-dose-only effect, or another doubt; inactive = no such curve, though single readings can be large; an effect the other way counts as inactive or inconclusive.

Screening CN(Cc1ccco1)c1ncncc1-c1cccc(C#N)c1 returned ALDH1A1 block -9%.
O=C(CSc1n[nH]c(-c2ccccc2)n1)Nc1ncc(Br)cc1Br was read as ALDH1A1 block 7%, NPSR antag -25%[46.1 µM], Tau fluor counter -16%, Tau ThT inhib -18%, HPGD inh 0.79µM*, Tau fibril FP 5% and HPGD inh cf 1.4µM*.
Screening CC1CCN(C(=O)CCc2ccc(Oc3cc([N+](=O)[O-])cc([N+](=O)[O-])c3)cc2)CC1 returned ALDH1A1 block inconclusive, NPSR antag -16%, Tau fluor counter -21%, Tau ThT inhib inconclusive, HPGD inh 1µM*, Tau fibril FP 7% and HPGD inh cf 0.89µM*.
NS(=O)(=O)c1ccc(NC(=O)C(Sc2ccccc2)c2ccccc2)cc1 (centres undefined) was read as ALDH1A1 block 12%, NPSR antag -8%, Tau fluor counter inconclusive, Tau ThT inhib 5%, HPGD inh -1% and Tau fibril FP -11%.
Screening COc1cc(C2CC(=O)Oc3ccc(O)cc32)cc(OC)c1OC (centres undefined) returned ALDH1A1 block inconclusive, Tau fluor counter -18%[81.3 µM], Tau ThT inhib inconclusive, HPGD inh inconclusive and Tau fibril FP -5%[81.3 µM].
Screening CC1=CC(C)(C)n2c(O)c(N=N)c3c(C)ccc1c32 returned NPSR antag -39%, Tau fluor counter 2%, Tau ThT inhib 11% and Tau fibril FP -1%.
Screening CCOc1ccc(C2C(C#N)=C(N)Oc3cc(C)n(Cc4ccco4)c(=O)c32)cc1OC (centres undefined) returned ALDH1A1 block inconclusive, NPSR antag -12%[46.1 µM], Tau fluor counter 8%, Tau ThT inhib -7%, HPGD inh -6% and Tau fibril FP 0%.
For CCOC(=O)c1ccc(CC(=O)c2oc3cc(O)ccc3c2C)o1 the results were ALDH1A1 block inconclusive, NPSR antag 0%[46.1 µM], Tau fluor counter inconclusive, Tau ThT inhib inconclusive, HPGD inh inconclusive and Tau fibril FP 2%.
Cc1ccc(NS(=O)(=O)c2cc(C(=O)N3CCc4ccccc4C3)ccc2Cl)cc1 was read as ALDH1A1 block 6%, NPSR antag inconclusive, Tau fluor counter -20%, Tau ThT inhib -9%, HPGD inh -21%, Tau fibril FP 0% and HPGD inh cf -36%.
For O=C(CCc1ccc(Oc2cc([N+](=O)[O-])cc([N+](=O)[O-])c2)cc1)NC1CCCC1 the results were ALDH1A1 block -6%, NPSR antag -10%, Tau fluor counter -20%, Tau ThT inhib -15%, HPGD inh 16µM*, Tau fibril FP 15% and HPGD inh cf 5µM*.
Screening O=C(Cc1ccc(F)cc1)N1CCC(c2nc3c(nnn3Cc3ccc(Cl)cc3)c(=O)[nH]2)CC1 returned Tau fluor counter -8%, Tau ThT inhib -9% and Tau fibril FP 9%.
`Cc1ccccc1C(=O)N1CCc2ccccc2C1` gave ALDH1A1 block inconclusive, NPSR antag -9%[46.1 µM], Tau fluor counter -3%, Tau ThT inhib -1%, HPGD inh 0.63µM*, Tau fibril FP -9% and HPGD inh cf 2.5µM*.
O=S(=O)(c1cccs1)N1CCN(CC(O)COc2cc(Cl)ccc2Cl)CC1 (centres undefined) was read as ALDH1A1 block inconclusive, NPSR antag -12%[46.1 µM], Tau fluor counter -19%, Tau ThT inhib -6%, HPGD inh -8% and Tau fibril FP 9%.
Screening CCn1c(SCC(=O)N/N=C/c2cc(OC)c(O)c(OC)c2)nc2ccccc21 returned ALDH1A1 block inconclusive, NPSR antag -5%[46.1 µM], Tau fluor counter -25%, Tau ThT inhib inconclusive, HPGD inh -26% and Tau fibril FP -2%.
`COc1ccc(C(=O)NNC(=O)CSc2nnc(-c3cccnc3)o2)cc1` gave ALDH1A1 block -6%, NPSR antag 6%, Tau fluor counter 5%[2.34 µM], Tau ThT inhib -2% and Tau fibril FP inconclusive.
For Cc1oc(-c2cccc(Cl)c2)nc1CSc1nc2c(c(=O)[nH]1)CCC2 the results were ALDH1A1 block 4%, NPSR antag 18%, Tau fluor counter -4%, Tau ThT inhib 7%, HPGD inh 0.56µM*, Tau fibril FP 9% and HPGD inh cf 1.3µM*.
For COc1ccc(NC(=O)Nc2nnc(N3CCCC3)s2)cc1 the results were Tau fluor counter 0%, Tau ThT inhib -13% and Tau fibril FP 13%.
Screening COc1ccc(S(=O)(=O)Nc2cc(Sc3ncn[nH]3)c(O)c3ccccc23)cc1 returned ALDH1A1 block inconclusive, NPSR antag inconclusive, Tau fluor counter inconclusive, Tau ThT inhib 7.1µM*, HPGD inh 1.1µM*, Tau fibril FP 16µM* and HPGD inh cf 0.35µM*.
Screening O=C(c1sc2cc([N+](=O)[O-])ccc2c1Cl)N1CCCCC1 returned ALDH1A1 block inconclusive, NPSR antag -17%, Tau fluor counter -18%, Tau ThT inhib inconclusive, HPGD inh 1.1µM*, Tau fibril FP inconclusive and HPGD inh cf 0.56µM*.
Cc1ccc(S(=O)(=O)N(C)c2ccc(C(=O)N3CCC(C(N)=O)CC3)cc2)cc1 was read as ALDH1A1 block 1%, NPSR antag -5%[46.1 µM], Tau fluor counter -2%, Tau ThT inhib 7%, HPGD inh 28µM*, Tau fibril FP -2% and HPGD inh cf inconclusive.
Screening CC1CCCN(C(=O)c2sc3cc([N+](=O)[O-])ccc3c2Cl)C1 (centres undefined) returned ALDH1A1 block 5.6µM*, NPSR antag -25%[46.1 µM], Tau fluor counter -14%, Tau ThT inhib inconclusive, HPGD inh 0.45µM*, Tau fibril FP 7% and HPGD inh cf 0.5µM*.
Screening CN(C(=O)CSc1nc2ccc(NC(=O)c3ccco3)cc2s1)c1ccccc1 returned Tau fluor counter inconclusive, Tau ThT inhib 7% and Tau fibril FP inconclusive.
CCN(CC)C(=O)c1sc2nc(-c3cccs3)cc(-c3ccc(Cl)cc3)c2c1N was read as ALDH1A1 block inconclusive, NPSR antag -20%[46.1 µM], Tau fluor counter -16%, Tau ThT inhib inconclusive, HPGD inh 6.3µM*, Tau fibril FP 1% and HPGD inh cf 10µM*.
Cc1ccc(S(=O)(=O)N2CCC(C(=O)NCCc3ccc(S(N)(=O)=O)cc3)CC2)cc1 was read as ALDH1A1 block inconclusive, NPSR antag -10%[46.1 µM], Tau fluor counter -11%, Tau ThT inhib -2%, HPGD inh -4% and Tau fibril FP -13%.
